# Shown are actives, neighbours in structure and some others; about 1% of the full set was active somewhere.
# APE1 inh-1: APE1 (human) endonuclease inhibition; 350,000 compounds, 0.35% hits; P27695; recombinant APE1, TAMRA/BHQ-2 abasic DNA cleavage fluorescence; Potency, µM (highest dose often 65.8 µM), without a hit: top-dose activity change, negative = inhibition, actives largely listed as inhibitors;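 further: plate controls were vehicle for no effect and reference inhibitor for full effect; nearly all actives have a fitted effect of over 55% in size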
# Target sequence (P27695 whole entry, looked up): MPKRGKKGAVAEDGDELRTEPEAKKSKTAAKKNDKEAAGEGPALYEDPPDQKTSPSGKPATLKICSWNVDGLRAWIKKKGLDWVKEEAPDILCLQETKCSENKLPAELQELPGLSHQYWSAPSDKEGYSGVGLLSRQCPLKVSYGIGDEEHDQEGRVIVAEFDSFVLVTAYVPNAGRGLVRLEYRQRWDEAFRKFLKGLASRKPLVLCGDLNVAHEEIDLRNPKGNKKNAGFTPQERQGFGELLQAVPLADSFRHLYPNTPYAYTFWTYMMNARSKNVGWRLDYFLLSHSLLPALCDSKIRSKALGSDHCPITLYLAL
#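 Activity was derived from the fluorescence gain between first and third kinetic reads (60 s intervals, ex 525/em 598 nm) after 50 nM THF-abasic TAMRA/BHQ-2 duplex was added to 0.75 nM APE1 preincubated 15 min with compound.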
# RECQ1 inh: RECQ1 (human) helicase inhibition; RECQ1 DNA unwinding, red fluorescence kinetic read; Potency, µM (highest dose often 57.3 µM), for the others: at the top dose activity, negative = inhibition, hits mostly inhibitors; 240,000 compounds, 0.54% hits;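 further: plate controls were vehicle for no effect and no enzyme for full effect; nearly all actives have a fitted effect of over 30% in size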
#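 RECQ1T1 50 nM; forked duplex (20 bp + 30-nt ss tails) 200 nM, ATP 2 mM final; pH 8.0, 2 mM MgCl2, 2.5 ug/ml poly(dI-dC); 15 min compound preincubation; discontinuous kinetic read over 2 h at RT.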
# WRN helicase inh-1: inhibitors of human WRN helicase. WRN helicase unwinding, fluorescent forked duplex, kinetic. 360,000 compounds, 0.46% hits. Potency, µM (doses to about 114 µM), without a hit: top-dose activity change, negative = inhibition, actives largely listed as inhibitors. AID 651768. Q14191; further: on the % scale 0 is the no-effect control and ±100 the full control effect; nearly all actives have a fitted effect of over 55% in size
#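 Primary qHTS, 1536-well format. 20 nM WRN + compound, 15 min RT; start with 100 nM forked fluorophore/quencher duplex, 2 mM ATP (final); kinetic read ex 525/em 598 nm.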
# BLM helicase inh-1: blocks DNA unwinding by human BLM helicase; AID 2528; Potency, µM (titrated, usually from 56.1 µM), for inactives: at the highest dose activity change, negative = inhibition, actives largely listed as inhibitors; recombinant BLM DNA unwinding, fluorescence dequenching; P54132; 350,000 compounds, 0.2% hits;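 further: plate controls were vehicle for no effect and no enzyme for full effect; nearly all actives have a fitted effect of over 35% in size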
# FEN1 inh-1: blocks human flap endonuclease 1. AID 588795. 390,000 compounds, 0.35% hits. Potency, µM (titrated, usually from 114 µM), for inactives: at the top dose activity change, negative = inhibition, most hits filed as inhibitors. Recombinant FEN1 flap cleavage, fluorescence, 15 min; further: on the % scale 0 is the no-effect control and ±100 the full control effect; nearly all actives have a fitted effect of over 65% in size
# Target sequence (P39748 whole entry, looked up): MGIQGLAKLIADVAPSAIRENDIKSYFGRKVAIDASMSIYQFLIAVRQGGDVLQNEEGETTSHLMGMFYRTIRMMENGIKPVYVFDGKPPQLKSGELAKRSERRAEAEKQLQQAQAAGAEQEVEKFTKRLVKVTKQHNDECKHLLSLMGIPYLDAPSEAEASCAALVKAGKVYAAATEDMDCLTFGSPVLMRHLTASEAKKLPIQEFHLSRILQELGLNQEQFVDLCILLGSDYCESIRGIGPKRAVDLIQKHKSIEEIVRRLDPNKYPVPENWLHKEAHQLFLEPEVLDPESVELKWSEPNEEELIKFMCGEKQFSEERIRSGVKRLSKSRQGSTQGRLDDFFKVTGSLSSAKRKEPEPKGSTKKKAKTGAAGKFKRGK
#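 Enzyme 10 nM, 15 min RT preincubation with compound; start with substrate 50 nM final; reads at 0 and 15 min; qHTS titration, four-parameter Hill fit.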
# L3MBTL1 inh-1: inhibitors of human L3MBTL1; Q9Y468; AlphaScreen L3MBTL1–H3K9me1 peptide binding; Potency, µM (series often up to 57.1 µM), for the others: at the top dose activity, negative = inhibition, hits mostly inhibitors; 230,000 compounds, 0.66% hits; AID 485360; further: on the % scale 0 is the no-effect control and ±100 the full control effect; nearly all actives have a fitted effect of over 60% in size
#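 L3MBTL1 (50 nM) pre-complexed 30 min with biotinylated H3(1-15)K9me1 peptide (75 nM), then compounds added for 30 min at room temperature; AlphaScreen streptavidin donor/nickel chelate acceptor beads (10 ug/mL final) read after 30 min dark incubation.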
# DNA dye displace: DNA dye displacement counter-screen activity. shares compounds with APE1 inh-1. DNA fluorescent dye displacement counterscreen, fluorescence. Potency, µM (series often up to 28.5 µM), without a hit: at the top dose activity change, negative = inhibition, actives largely listed as inhibitors. 480 compounds, 7% hits;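 further: loss of thiazole orange fluorescence as the dye is displaced from duplex DNA; 0% = ThO with dsDNA and no compound and -100% = ThO without dsDNA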
# Endo IV inh: counter-screen for APE1 inhibitors: inhibitors of E. coli endonuclease IV | shares compounds with APE1 inh-1 | E. coli Endo IV, fluorogenic AP-site DNA cleavage | Potency, µM (top dose mostly 27.1 µM), for inactives: top-dose activity change, negative = inhibition, hits mostly inhibitors | 560 compounds, 4% hits;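 further: plate controls were uninhibited enzyme wells for no effect and no enzyme buffer wells for full effect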
# APE1 inh-2: APE1 (human) endonuclease inhibition, confirmation. Potency, µM (titrated, usually from 57.1 µM), inactives show at the top dose activity change, negative = inhibition, usual class: inhibitors. purified APE1, fluorogenic abasic-site DNA cleavage. 750 compounds, 44% hits. shares compounds with APE1 inh-1; further: on the % scale 0 is the no-effect control and ±100 the full control effect; nearly all actives have a fitted effect of over 30% in size
# APE1 FP: compounds that displace a DNA probe from human APE1; shares compounds with APE1 inh-1; APE1 binding to TAMRA-labelled double-stranded DNA, fluorescence polarization displacement; Potency, µM (top dose mostly 28.5 µM), inactives show at the top dose activity, negative = inhibition, most hits filed as inhibitors; 480 compounds, 7% hits; AID 2573; further: on the % scale 0 is the no-effect control and ±100 the full control effect
# BLM inh: BLM (human) helicase inhibition, confirmation. shares compounds with BLM helicase inh-1. BLM DNA unwinding, fluorescence quenching, biochemical. Potency, µM, for inactives: max response, negative = inhibition, actives largely listed as inhibitors. 220 compounds, 40% hits. AID 2585;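 further: strand separation dequenches TAMRA so unwinding raises red fluorescence; series mostly up to about 69 µM; on the % scale 0 is the no-effect control and ±100 the full control effect; nearly all actives have a fitted effect of over 45% in size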
# RECQ1 inh conf: confirmation of human RECQ1 helicase inhibitors | RECQ1 helicase DNA unwinding, fluorescence | shares compounds with RECQ1 inh | 610 compounds, 28% hits | Potency, µM (doses to about 229 µM), for the others: top-dose activity change, negative = inhibition, actives largely listed as inhibitors; further: on the % scale 0 is the no-effect control and ±100 the full control effect; nearly all actives have a fitted effect of over 45% in size
# RECQ1 ADP FP: ADP displacement flagged in RECQ1 inhibitor counter-screen; shares compounds with RECQ1 inh; ADP fluorescence polarization displacement counterscreen; Potency, µM (doses to about 228 µM), without a hit: at the top dose activity change, negative = inhibition, hits mostly inhibitors; 530 compounds, 27% hits; AID 2711; further: on the % scale 0 is the no-effect control and ±100 the full control effect; nearly all actives have a fitted effect of over 45% in size
# L3MBTL1 inh-2: L3MBTL1 binding inhibition validated; L3MBTL1 methyl-lysine binding inhibition, biochemical qHTS; 500 compounds, 91% hits; Potency, µM, usual class: inhibitors; shares compounds with L3MBTL1 inh-1; further: nearly all actives have a fitted effect of over 70% in size
# L3MBTL1 ctr: AlphaScreen signal inhibition, L3MBTL1 hit counter-screen; shares compounds with L3MBTL1 inh-1; AlphaScreen counterscreen, signal inhibition; Potency, µM (titrated, usually from 57.1 µM), without a hit: at the highest dose activity change, negative = inhibition, hits mostly inhibitors; 500 tested, under 10 active; further: 0% is about no effect
# FEN1 inh-2: confirmation of human FEN1 inhibitors. shares compounds with FEN1 inh-1. Potency, µM, usual class: inhibitors. 880 compounds, 79% hits. AID 720498. FEN1 flap cleavage, TAMRA/BHQ2 fluorogenic DNA substrate; further: nearly all actives have a fitted effect of over 60% in size
# WRN helicase inh-2: WRN helicase inhibition, cherry-pick retest | shares compounds with WRN helicase inh-1 | WRN helicase DNA unwinding, fluorescence kinetic | Potency, µM (doses to about 57.1 µM), inactives show at the highest dose activity, negative = inhibition, usual class: inhibitors | 610 compounds, 63% hits; further: nearly all actives have a fitted effect of over 65% in size
# TO DNA binding: DNA binding via thiazole orange displacement | thiazole orange DNA binding displacement, fluorescence | Potency, µM (doses to about 57.1 µM), without a hit: top-dose activity change, negative = inhibition, usual class: inhibitors | AID 720499 | 610 compounds, 10% hits | shares compounds with WRN helicase inh-1;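 further: drop in dye fluorescence marks compound binding to DNA; on the % scale 0 is the no-effect control and ±100 the full control effect; nearly all actives have a fitted effect of over 60% in size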
# BLM helicase inh-2: BLM helicase inhibition, WRN selectivity check; shares compounds with WRN helicase inh-1; Potency, µM (titrated, usually from 57.1 µM), without a hit: at the highest dose activity change, negative = inhibition, hits mostly inhibitors; 610 compounds, 60% hits; Recombinant BLM helicase DNA unwinding, red fluorescence; further: nearly all actives have a fitted effect of over 60% in size
# * marks the source's active call; other numbers are inactive results; ? = inconclusive; · = no result given; [ ] = dose if it differs, or a comment. The call rests on the fitted dose curve; in most records, active means well fitted curve in the direction sought with a large enough effect; inconclusive means small, poorly fitted or top-dose-only effect, or another doubt; inactive means no such curve, though single readings can be large; an effect the other way counts as inactive or inconclusive. Potency means the concentration at half of the fitted maximal effect.
SMILES,APE1 inh-1,RECQ1 inh,WRN helicase inh-1,BLM helicase inh-1,FEN1 inh-1,L3MBTL1 inh-1,DNA dye displace,Endo IV inh,APE1 inh-2,APE1 FP,WRN helicase inh-2,TO DNA binding,BLM helicase inh-2,others
Cc1ccc(S(=O)(=O)/N=C2\C=C(Nc3ccc(O)cc3)C(=O)c3ccccc32)cc1,-28%,·,?,·,?,?,·,·,·,·,·,·,·,
O=C(CN1C(=O)c2ccccc2C1=O)NC(Cc1ccccc1)C(=O)O (stereo not given),·,·,-7%,·,-8%,·,·,·,·,·,·,·,·,
COc1cc(/C=N/NC(=O)CCc2ccccc2)ccc1O,-2%,-1%,-12%,0%,-3%,-2%,·,·,·,·,·,·,·,
O=C1/C(=C/C=C/c2ccco2)SC(=S)N1NS(=O)(=O)c1ccccc1,2.5µM*,3.5µM*,8.9µM*,?,4µM*,·,-3%,116%,3.5µM*,?,4.8µM*,-18%,7.6µM*,FEN1 inh-2=17*
CC(=O)c1ccccc1NS(=O)(=O)c1cccc2nonc12,-8%,·,3%,-2%,-10%,·,·,·,·,·,·,·,·,
N#Cc1c(NC(=O)CSc2ncnc3sccc23)oc(-c2ccco2)c1-c1ccco1,?,25µM*,?,20µM*,?,13µM*,10µM*,8%,?,2%,·,·,·,L3MBTL1 inh-2=17*;L3MBTL1 ctr=-12%;FEN1 inh-2=67*
CS(=O)(=O)N1CCC2(CC1)CN(c1ccc(-c3ccccc3)cc1)C2,0%,-11%,·,-1%,·,·,·,·,·,·,·,·,·,
CCOC(=O)[C@]12CCCC=C1N(Cc1ccc3c(c1)OCO3)C(=O)[C@H](CC(=O)N1CCC(c3ccccc3)CC1)C2,·,·,-5%,·,·,·,·,·,·,·,·,·,·,
O=C(CCCN1C(=O)/C(=C/c2ccco2)SC1=S)Nc1ccccc1C(=O)O,20µM*,8.9µM*,32µM*,9%,?,7.1µM*,-10%,119%,13µM*,-30%,19µM*,-15%,24µM*,RECQ1 inh conf=28µM*;RECQ1 ADP FP=50µM*;L3MBTL1 inh-2=3.4*;L3MBTL1 ctr=0%
O=C1CCCC(O)=C1N=Nc1ccc(C(=O)O)cc1,8.9µM*,?,32µM*,41%,45µM*,3.2µM*,?,66%,10µM*,-10%,7.6µM*,?,12µM*,FEN1 inh-2=?
Cc1ccc(NN2C(=O)C=C(c3ccccc3)C2=O)cc1,-3%,-1%,?,-1%,-23%,14%,·,·,·,·,-20%,-6%,-22%,
O=C(O)CSc1cc(C(=O)c2ccccc2O)cn2c(=O)c3c4c(sc3nc12)CCCC4,?,2%,45µM*,25µM*,?,·,-18%,?,4µM*,?,9.6µM*,?,3.4µM*,BLM inh=32µM*;FEN1 inh-2=48*
COc1ccc(CNCCCn2cnc3c(SC)ncnc32)cc1,·,·,1%,·,·,·,·,·,·,·,·,·,·,
O=C(O)CCCN1C(=O)/C(=C\c2ccco2)SC1=S,20µM*,?,?,59%,32µM*,25µM*,-4%,69%,?,-1%,?,-8%,?,L3MBTL1 inh-2=?;L3MBTL1 ctr=1%
O=C(NCc1ccc(Cl)cc1)C1CCN(C(=O)c2ccc(Cl)cc2)CC1,4%,·,-3%,·,1%,3%,·,·,·,·,·,·,·,
Cc1cc(NS(=O)(=O)c2ccc(NC(=O)c3cc(-c4cccnc4)nc4ccc(Cl)cc34)cc2)no1,-5%,-2%,-7%,0%,?,-3%,·,·,·,·,·,·,·,
O=C(O)c1cccc(-n2cccc2/C=C/[N+](=O)[O-])c1,4µM*,?,20µM*,60%,?,2.8µM*,-4%,17%,4.5µM*,?,17µM*,-6%,19µM*,L3MBTL1 inh-2=1.7*;L3MBTL1 ctr=5%;FEN1 inh-2=43*
